We go through 40 compounds from PubChem BioAssay (Tox21).

Each structure is given as a SMILES string. Records with an inconclusive call do not appear. A call without a number means that no potency is given here. Unmarked numbers belong to inactive results. Activity calls are given as the source filed them. The call rests on the fitted dose curve.
Potency means the concentration at half of the fitted maximal effect.

This experiment can be described thus: qHTS assay to identify small molecule agonists of the hypoxia (HIF-1) signaling pathway - cell viability counter screen (AID 1224844). Further: nearly all actives have a fitted effect of over 50% in size. Particulars: HRE-bla ME-180 viability, CellTiter-Glo luminescence, 17 h; series mostly up to 76.8 µM. An excerpt:
National Center for Advancing Translational Sciences [NCATS]
NIH Chemical Genomics Center [NCGC]
U.S. Environmental Protection Agency [EPA]
National Institutes of Environmental Health Sciences [NIEHS]
National Toxicology Program [NTP]
U.S. Food and Drug Administration [FDA]
Hypoxia-inducible factor-1 (HIF-1) is the major hypoxia-regulated transcription factor that controls cellular responses to low oxygen concentration. HIF-1 is composed of two subunits: hypoxia responsive HIF-1-alpha and constitutively expressed HIF-1-beta, which is also known as aryl hydrocarbon receptor nuclear translocator. During hypoxic conditions, HIF-1-alpha heterodimerizes with HIF-1-beta and translocates into the nucleus where the HIF-1 complex binds to the hypoxia-response element (HRE) and activates expression of target genes such as VEGF (vascular endothelial growth factor). The HIF-1 pathway is essential to normal growth and development, and is involved in the pathophysiology of cancer, inflammation, and ischemia.
Using a beta-lactamase reporter-gene under control of the hypoxia response element, a cell-based assay [CellSensor(TM) HRE-bla ME-180 from Life Technologies, Carlsbad, CA] was used to measure hypoxia-induced signaling. Tox21 10K library compounds were measured for their ability to induce the reporter gene activity. The cytotoxicity of the Tox21 compound library against HRE-bla ME-180 cell line was tested in parallel by measuring cell viability using CellTiter-Glo assay (Promega, Madison, WI) in the same assay wells.
Tox21 Assay Protocol Summary:
HRE-bla ME-180 cells were dispensed at 2,000 cells per well in 6 uL of assay medium containing 0.5% dialyzed FBS into black wall/clear-bottom 1536-well plates using a Multidrop Combi (Thermo Scientific, Waltham, MA) dispenser. After the assay plates were incubated at 37C and 5% CO2 for 5 hrs, 23 nL of compounds dissolved in DMSO, positive controls or DMSO only was transferred to each well of the assay plate using a Pintool station (Kalypsys, San Diego, CA). The assay plates were incubated at 37C and 5% CO2 for 17 hrs. One uL of LiveBLAzerTM B/G FRET substrate (CCF4-AM) (Life Technologies) was added to each well using a Flying Reagent Dispenser (FRD, Aurora Discovery, San Diego, CA). After 2 hr incubation at room temperature, fluorescence intensity (405 nm excitation, 460 nm and 530 nm emissions) was measured using an Envision plate reader (PerkinElmer, Shelton, CT). For cytotoxicity, 4 ul/well of CellTiter-Glo reagent was added into the assay plates using an FRD. After 30 min incubation at room temperature, the luminescence intensity was measured using a ViewLux plate reader (PerkinElmer).
(In general: qHTS replaces the single test concentration by a dilution series.)
Consider `CCOC(=O)NCCC[Si](OCC)(OCC)OCC`, for which the Potency result was “inactive”.
The same measure, in the same setting: the entry for `CN(C)Cc1ccccc1` is “inactive”.
Consider `CN(C)C(=O)NC1(c2ccccc2)CCN(CCC[C@]2(c3ccc(Cl)c(Cl)c3)CCCN(C(=O)c3ccccc3)C2)CC1`, for which the activity change, negative = cytotoxicity was -18.7% [at 15.8 µM].
On to `Cc1nc(N)nc(N)c1-c1ccc(Cl)c(Cl)c1`, for which the Potency entry is “inactive”.
On to `O=C(O)c1ccccc1Nc1cc(Cl)ccc1C(=O)O`, for which the activity change, negative = cytotoxicity is 5.17% [at 15.8 µM].
Turning to `CC(C)(C)c1ccc(OC(=O)c2ccccc2O)cc1`, the Potency entry is “inactive”.
Same read-out and setting: then `COc1ccccc1N1CCN(CCCNc2cc(=O)n(C)c(=O)n2C)CC1`, with “inactive”; and `C1CCOC1`, with “inactive”.
Regarding `NCCCN1CCN(CCCN)CC1`, the Potency entry is “inactive”.
As for `C[C@]12C(=O)OC(=O)[C@H]1[C@H]1C=C[C@@H]2C1`, the Potency result was “inactive”.
Take `Nc1ccc2ccccc2c1S(=O)(=O)O`: the Potency entry is “inactive”.
Same read-out and setting: then `CCCCCCCCCCCCOCCOS(=O)(=O)O`, with 43.6 µM (active); and `CC(=O)OC(C)OC(C)=O`, with “inactive”; and `O=C1C=CC(=O)O1`, with “inactive”.
The same measure, in the same setting: the entry for `C=C(C)C(=O)OCCOP(=O)(O)O` is “inactive”; for `O=C(O)[C@@H](O)[C@H](O)[C@H](O)[C@@H](O)C(=O)O` it is “inactive”.
The same measure, in the same setting: the entry for `CC(Oc1c(Cl)cccc1Cl)C1=NCCN1` (stereo not given) is “inactive”.
`CCOC(=O)COc1ccc2c(c1)CC(NCC(O)c1cccc(Cl)c1)CC2` (stereo not given): the Potency result was “inactive”.
Consider `CCCCOc1cc(C(=O)NCCN(CC)CC)c2ccccc2n1`, for which the Potency entry was “inactive”.
Turning to `C[C@@H]1CN(c2c(F)c(F)c3c(=O)c(C(=O)O)cn(C4CC4)c3c2F)C[C@H](C)N1`, the activity change, negative = cytotoxicity was 2.14% [at 15.8 µM].
Regarding `NS(=O)(=O)c1cc(-c2nn[nH]n2)c(NCc2cccs2)cc1Cl`, the Potency entry was “inactive”.
On the same count and under the same terms, then `CCNCCO`, with “inactive”.
The same measure, in the same setting: the entry for `COC(=O)C(C)O` (stereo not given) is “inactive”; for `C[C@]12CCC(=O)C=C1CC[C@@H]1[C@@H]2CC[C@@]2(C)[C@H]1CC[C@]2(O)C(=O)CO` it is “inactive”; for `COc1cc(C)ccc1C(C)C` it is “inactive”.
With `Cc1c(C(=O)NCCO)[n+](=O)c2ccccc2n1[O-]`, the Potency entry was “inactive”.
Still for that read-out and setting: the entry for `C=CC(C)(O)CC/C=C(\C)CCC=C(C)C` (stereo not given) is “inactive”; for `CCC(=O)c1ccc2c(c1)N(CCCN(C)C)c1ccccc1S2` it is “inactive”.
The same measure, in the same setting: the entry for `Cc1ccccc1C(=O)Nc1ccc(C(=O)N2CCCC(O)c3cc(Cl)ccc32)c(C)c1` (stereo not given) is “inactive”.
`CCCCCCCOC(=O)CCC`: the Potency entry was “inactive”.
Same read-out and setting: the entry for `CN1CCN(c2c(F)cc3c(=O)c(C(=O)O)cn4c3c2SCC4)CC1` is “inactive”.
Same read-out and setting: the entry for `CC(=O)Nc1ccc(C)c(Cl)c1` is “inactive”.
Take `CC(=O)N[C@@H](CC(C)C)C(=O)O`: the Potency result was “inactive”.
Same read-out and setting: the entry for `CCOC(=O)[C@H](CCc1ccccc1)N[C@@H](C)C(=O)N1Cc2cc(OC)c(OC)cc2C[C@H]1C(=O)O` is “inactive”.
On the same count and under the same terms, the entry for `Cc1c(N)cccc1N` is “inactive”; for `Cc1onc(-c2ccccc2)c1C(=O)Cl` it is “inactive”; for `CCCN(CCC)C(=O)C(CCC(=O)O)NC(=O)c1ccccc1` (stereo not given) it is “inactive”.
As to `Cc1ccc(C(C)C)cc1O`, the Potency result is “inactive”.
The same measure, in the same setting: then `CC1(C)S[C@@H]2[C@H](NC(=O)C(C(=O)O)c3ccccc3)C(=O)N2[C@H]1C(=O)O` (stereo not given in full), with “inactive”; and `CC(C)NCC(O)COc1ccc(CCOCC2CC2)cc1` (stereo not given), with “inactive”.
